Test results: PubChem BioAssay
Calls of active or inactive are those of the source.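 How the source made its calls, unless noted: active means inhibition at or above 50% at 10 µM; inactive means inhibition below 50%.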

Experiments:
[1] = inhibitors of TNFa-induced NFkB p65 translocation, primary screen, imaging, HUVEC, MLSMR starter and 10KST1 sets (AID 438;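 active means inhibition above 20% together with a positive visual image hit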;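 further: compound added about 3h40 before a 20 min TNFalpha stimulation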;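 on inhibition: signal is the nuclear over cytoplasmic p65 intensity ratio per well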); conditions: HUVEC TNFa-induced p65 nuclear translocation; cell count: measured here: nuclei count (cytotoxicity indicator), at 2.08 µM; inhibition: at 2 µM, stronger effect = higher value, 0% TNFa-plus-vehicle, 100% no-TNFa wells
[2] = reduction of polyQ htt aggregates in cells – imaging, exon1htt(103Q)mCFP cells, high-content imaging, primary screen (AID 483;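 active means visual image review flags a hit and inhibition of aggregation exceeds 20%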;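 further: compound exposure lasted 3 days before fixation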;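 on nuclei count: percent of the per-plate median nuclei count of sample wells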); conditions: exon1htt(103Q)mCFP cell line, aggregate imaging, at 2 µM; inhibition of aggregation: stronger effect = higher value; nuclei count: measured here: cell count, toxicity
[3] = endothelial E-selectin expression blockers – imaging, HUVEC, immunofluorescence, MLSMR starter and 10KST1 sets, primary screen (AID 487;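 active means visually confirmed hit in the image check and inhibition above 20%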;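 on inhibition: signal is fraction of cell area covered by stained E-selectin grains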;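 on nuclei count: 100% = median nuclei count of all wells on the same plate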); conditions: HUVEC TNFalpha-induced E-selectin immunofluorescence imaging, at 2 µM; inhibition: stronger effect = higher value; nuclei count: measured here: cell number, toxicity
[4] = target: Voltage-gated potassium channel subunit beta-2 (Rattus norvegicus) (UniProt P62483); experiment: inhibitors of rat Kvbeta2 reductase activity – biochemical, NADPH fluorescence, primary screen (AID 622;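 active means fluorescence slope higher than the sample average by over 3 SD, cut at about -0.22 in these data, passing the limit was not always enough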;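 further: slope of raw intensity against log time taken from 70 to 1610 s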); conditions: recombinant KvBeta, 4-cyanobenzaldehyde reduction, at 10 µM, stronger effect = higher value
[5] = target: Voltage-gated potassium channel subunit beta-2 (Rattus norvegicus) (UniProt P62483); experiment: enhancers of rat Kvbeta2 NADPH turnover – biochemical, NADPH fluorescence, primary screen (AID 623;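 active means NADPH fluorescence slope more negative than the mean of all samples by about 3 SD, 99.7% confidence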;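 further: fluorescence intensity change per second fitted from 20 to 320 s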); conditions: Recombinant KvBeta, NADPH fluorescence decrease slope, 10 min; at 10 µM; stronger effect = lower value
[6] = target: Alpha-2C adrenergic receptor (Homo sapiens) (UniProt P18825); experiment: compounds altering alpha2C-coupled GIRK flux – cell-based, HEK293 alpha2C/GIRK1/2, thallium flux, primary screen (AID 624;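 active means fluorescence slope after compound addition differing from the mean of all screened samples at 99.7% confidence, in either direction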;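 further: slope of fluorescence ratio to pre-addition baseline per second over 15 to 24 s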); conditions: thallium flux BTC fluorescence, at 10 µM, actives lie on both sides
[7] = blockers of RIG-like receptor reporter activation – cell-based, Sendai virus stimulus, luciferase, 10K MLSCN set, TLR/RLR signaling modifier project, primary screen (AID 602276); conditions: HEK293 RL24 IRF3 luciferase reporter, at 10 µM, stronger effect = higher value;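 further: firefly luciferase from ISG56 promoter only with Renilla not read in this screen; 0% = Sendai virus plus DMSO and 100% = medium plus DMSO without virus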
[8] = TLR3 IRF3 reporter activation blockers – cell-based, poly I:C stimulus, luciferase, 10K MLSCN set, primary screen (AID 602277;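 active means inhibition of the reporter signal at or above 50%; inactive means inhibition below 50%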); conditions: HEK293-TLR3 RL24 IRF3 luciferase reporter, at 10 µM, stronger effect = higher value

Voltage-gated potassium channel subunit beta-2 (Rattus norvegicus), sequence (P62483 whole entry, looked up): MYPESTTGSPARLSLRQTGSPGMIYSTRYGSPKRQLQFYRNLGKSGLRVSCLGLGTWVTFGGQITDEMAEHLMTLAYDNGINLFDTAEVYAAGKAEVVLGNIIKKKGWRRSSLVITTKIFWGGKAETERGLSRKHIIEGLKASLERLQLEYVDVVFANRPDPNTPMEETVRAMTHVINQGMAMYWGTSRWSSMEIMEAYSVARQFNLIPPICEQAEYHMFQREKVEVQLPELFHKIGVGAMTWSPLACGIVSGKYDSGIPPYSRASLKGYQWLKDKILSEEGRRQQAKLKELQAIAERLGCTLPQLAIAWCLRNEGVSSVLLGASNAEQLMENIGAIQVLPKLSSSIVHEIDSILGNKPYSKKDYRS
Alpha-2C adrenergic receptor (Homo sapiens), sequence (P18825 whole entry, looked up): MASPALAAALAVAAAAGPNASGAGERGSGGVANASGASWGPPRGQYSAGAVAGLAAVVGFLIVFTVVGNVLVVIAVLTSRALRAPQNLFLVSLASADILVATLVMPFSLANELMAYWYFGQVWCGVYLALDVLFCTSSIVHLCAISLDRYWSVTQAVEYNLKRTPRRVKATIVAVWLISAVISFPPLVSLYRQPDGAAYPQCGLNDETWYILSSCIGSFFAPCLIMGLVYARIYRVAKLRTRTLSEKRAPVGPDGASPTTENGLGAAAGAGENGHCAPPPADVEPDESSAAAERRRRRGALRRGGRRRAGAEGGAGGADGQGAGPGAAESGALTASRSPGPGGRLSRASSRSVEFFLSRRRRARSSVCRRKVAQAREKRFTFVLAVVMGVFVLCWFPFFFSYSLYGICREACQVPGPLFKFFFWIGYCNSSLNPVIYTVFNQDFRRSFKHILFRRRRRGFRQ

| Structure (SMILES) | cell count [1] | inhibition [1] | inhibition of aggregation [2] | nuclei count [2] | inhibition [3] | nuclei count [3] | fluorescence slope [4] | NADPH fluorescence slope [5] | slope [6] | inhibition [7] | inhibition [8] |
| --- | --- | --- | --- | --- | --- | --- | --- | --- | --- | --- | --- |
| CCC(=O)N1CCc2cc(S(=O)(=O)CCC(=O)Nc3ccc(F)c(F)c3)ccc21 | 571 | 5.2% (inactive) | 6.1% (inactive) | 96% | -68.8% (inactive) | 111% | -0.423 (inactive) | -1.2e-05 (inactive) | 0.00293 (inactive) | -11.6% (inactive) | -3.44% (inactive) |
| CC1CCN(C(=O)CCNS(=O)(=O)c2ccccc2)CC1 | 709 | 0.4% (inactive) | -20.3% (inactive) | 101% | -149% (inactive) | 142% | -0.605 (inactive) | -2.3e-07 (inactive) | 0.00564 (inactive) | -23.4% (inactive) | -31.3% (inactive) |
| Cc1nc2ccc(Br)cn2c1NC(C)(C)C | 209 | 12.8% (inactive) | -17.9% (inactive) | 103% | -2.7% (inactive) | 102% | -0.531 (inactive) | -2.1e-05 (inactive) | 0.00552 (inactive) | -1.2% (inactive) | 3.15% (inactive) |
| O=C(Nc1ccc(N2CCOCC2)cc1)C1CC1 | 344 | 3.5% (inactive) | 25% (inactive) | 83.9% | -16.5% (inactive) | 121% | -0.39 (inactive) | -2.3e-05 (inactive) | 0.00566 (inactive) | 6.17% (inactive) | -13.8% (inactive) |
| COC(=O)c1cc(OC)c(OC)cc1NC(=O)CCC1CCCC1 | 452 | 3.7% (inactive) | 14.1% (inactive) | 104% | -78.6% (inactive) | 101% | -0.637 (inactive) | -1e-05 (inactive) | 0.00682 (inactive) | 12.6% (inactive) | 22.5% (inactive) |
| CCN1CCN(c2ncc(C(=O)N3CCN(c4ccccc4OC)CC3)c3ccccc23)CC1 | 315 | -2.5% (inactive) | 0.9% (inactive) | 97.8% | 13.2% (inactive) | 96.4% | -0.466 (inactive) | -4.4e-05 (inactive) | 0.00623 (inactive) | 0.246% (inactive) | 31.7% (inactive) |
| CCOCCCNC(=O)C1CCC(CNS(=O)(=O)c2cccc3nsnc23)CC1 (stereo not drawn) | 808 | 6.8% (inactive) | -28.4% (inactive) | 103% | -19.9% (inactive) | 119% | -0.476 (inactive) | -4.4e-05 (inactive) | 0.00547 (inactive) | 8.12% (inactive) | 22.9% (inactive) |
| O=c1[nH]c(CN2CCN(Cc3ccccc3)CC2)nc2sc3c(c12)CCC3 | 406 | -0.4% (inactive) | -0.1% (inactive) | 109% | -73% (inactive) | 99.5% | -0.596 (inactive) | -3e-05 (inactive) | 0.00576 (inactive) | 3.63% (inactive) | 17.7% (inactive) |
| S=c1[nH]nc(-c2ccco2)n1-c1cccc2ccccc12 | 390 | 1.5% (inactive) | -1.8% (inactive) | 111% | -181% (inactive) | 104% | -0.526 (inactive) | 3.2e-05 (inactive) | 0.00555 (inactive) | -23.7% (inactive) | -8.5% (inactive) |
| CC(=O)Nc1ccc(NS(=O)(=O)C(F)(F)F)cc1 | 417 | 2% (inactive) | 8% (inactive) | 104% | -96% (inactive) | 127% | -0.353 (inactive) | -0.000109 (inactive) | 0.00651 (inactive) | 3.92% (inactive) | 21.1% (inactive) |
| COC(=O)c1[nH]c2c(c1C)C(=O)CC(c1cc(OC)ccc1OC)C2 (stereo not drawn) | 546 | -4.2% (inactive) | 30.2% (inactive) | 81% | -36.2% (inactive) | 114% | -0.573 (inactive) | -1.2e-05 (inactive) | 0.00652 (inactive) | 38.3% (inactive) | 21.5% (inactive) |
| CC(C)NC(=O)CSCc1ccccc1Cl | 350 | 12.5% (inactive) | 6.1% (inactive) | 100% | -0.7% (inactive) | 110% | -0.5 (inactive) | -1.3e-05 (inactive) | 0.00508 (inactive) | 9.82% (inactive) | 0.78% (inactive) |
| Cc1ccc2[nH]c(=O)c(CN(CCCN3CCOCC3)C(=O)Nc3cccc(Cl)c3)cc2c1 | 724 | 21.3% (inactive) | -15.9% (inactive) | 89% | 8% (inactive) | 131% | -0.597 (inactive) | -5.2e-05 (inactive) | 0.00418 (inactive) | 13.4% (inactive) | 4.8% (inactive) |
